{"source": "paper PMC5540273", "about": "(PLoS ONE, 2017);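 also: KINOMEscan kinase panel screen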"}
{"tested_on": "T1, RSK3(Kin.Dom.2-C-terminal)", "T1 construct": "gene RPS6KA2", "details": "concentration: 1 μM, replicates: in singlicate; n = 1", "units": {"%Inh": "%"}}
{"smiles": "COc1ccc(-c2coc3ccc(-c4nnc(SCc5ccc(OC)c(C(F)(F)F)c5)o4)cc23)cc1", "%Inh": 19}
{"smiles": "COc1cccc(-c2ccc3c(NC(=O)C4CC4)n[nH]c3n2)c1", "note": "[SB-710903]", "%Inh": 1}
{"smiles": "Oc1cc(Nc2ccnc3cc(I)ccc23)ccc1F", "note": "[GW552771]", "%Inh": 0}
{"smiles": "COc1cc2c(cc1OCCN1CCNCC1)ncc1c3ccc(C#N)cc3[nH]c21", "%Inh": 0}
{"smiles": "CCS(=O)(=O)c1ccc(OC)c(Nc2nccc(-c3c(-c4cccc(NC(=O)c5c(F)cccc5F)c4)nn4ncccc34)n2)c1", "note": "[GSK326180]", "%Inh": 0}
{"smiles": "Cc1cccc(Nc2nc(N[C@H]3CCNC3)ncc2C(N)=O)c1.Cl", "note": "[GSK2197149]", "%Inh": 4}
